About 83,000 compounds went through this panel and 20% of them were active in at least one assay; those are over-represented in the sample as a whole.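 96-well plates, one dose, 48 hours. Percent growth reported; active if below 10.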 Unmarked numbers belong to inactive results. The source made the active and inactive calls.

Common to all, as to experiment: NCI-60 one-dose screen, 48 h (100 = growth as untreated, 0 = no growth, -100 = all killed)
Common to all, as to conditions: 10 µM unless noted

Test [1] deals with NCI-H23 lung.
Test [2] has as its system NCI-H226 lung.
Test [3] relates to NCI-H322M lung.
Test [4] relates to HOP-62 NSCLC.
The test system of test [5] is NCI-H460 lung.
Test [6] has as its system HOP-92 NSCLC.
In test [7] the test system is NCI-H522 lung.
Test [8] concerns A549/ATCC NSCLC.
Test [9] concerns 786-0 renal.
The test system of test [10] is COLO 205 colon.

For `C=CC(=O)NC(=O)Nc1ccccc1Cl`, the growth was 103% in [1]; 94.2% in [2]; 90.2% in [3]; 89.8% in test [4]; 102% in test [5]; 86.2% in [6]. In addition, the growth is 6.09% (active) in [7], 75.4% in test [8], 74.3% in test [9] and 88.9% in test [10].

Turning to `CC(NCCC(c1ccccc1)c1ccccc1)c1ccccc1` (stereo not given), the growth in test [1] was 82%; in test [2] it was 87.6%; in test [3], 69.8%; in test [4] it was 97.8%; in test [5], 11.6%; in [6] it was 43.3%. The growth in test [7] was 74.8%; in test [8] it was 80.7%; in test [9], 73.4%; in test [10], -54.9% (active).

`CCCCCCCCCCCC(=O)OCCNC(=O)C[n+]1ccccc1`: the growth was 107% in test [1]; 98.7% in [2]; 99.4% in test [3]; 102% in [4]; 120% in test [5]; 68.7% in test [6]. Besides, the growth in [7] is 102%; in test [8], 104%; in test [9] it was 112%; in test [10] it was 105%.

For `Cc1cc(N2CCOCC2)nc(N(CCNc2ccnc3cc(Cl)ccc23)Cc2ccco2)n1`, the growth in [1] was 58%; in test [2], 60.5%; in test [3] it was 41.8%; in test [4], 36.5%; in test [5], 47.3%; in test [6] it was 46.7%. Besides, the growth in test [7] was 13.9%; in test [8], 50.7%; in test [9], 5.93% (active); in test [10], -4.11% (active).

As to `COc1ccc(-c2nnc(SCC(=O)N3CCN(c4cc5c(cc4F)c(=O)c(C(=O)O)cn5C4CC4)CC3)o2)cc1OC`, the growth is 101% in test [1]; 103% in test [2]; 96.2% in test [3]; 67% in test [4]; 104% in test [5]; 51.6% in test [6]. Further, the growth was 88.6% in test [7], 101% in test [8], 69.3% in test [9] and 74.1% in [10].

As to `CC(C)[C@@H]1NC(=O)[C@]2(C)CSC(=N2)c2ccnc(c2)CNC(=O)C[C@@H](/C=C/CCS)OC1=O`, the growth was 12.6% in [1]; 11.8% in test [2]; 4.39% (active) in [3]; 6.46% (active) in test [4]; 9.2% (active) in test [5]; -16.5% (active) in [6]. For the same compound, the growth is -18.4% (active) in test [7], -1.52% (active) in [8], 6.38% (active) in test [9] and -70.3% (active) in test [10].

In the case of `COc1ccc2c(c1)O/C(=C/c1ccc(OCC(=O)Nc3ccc(S(N)(=O)=O)cc3)cc1)C2=O`, the growth is 100% in [1]; 86.9% in [2]; 97.8% in test [3]; 104% in test [4]; 101% in test [5]; 91.4% in test [6]. Further, the growth in test [7] is 80.7%; in test [8], 88.5%; in [9], 96.7%; in test [10] it was 114%.

`Cc1ccc(/C=C2/C(=O)Nc3cc(Cl)c(-c4csc(N)n4)cc32)cc1`: the growth was 75% in test [1]; 80.8% in test [2]; 81.4% in [3]; 71.7% in test [4]; 81.1% in test [5]; 79.4% in test [6]. For the same compound, the growth in [7] is 33.7%; in test [8] it was 74.1%; in test [9], 87.8%; in test [10] it was 82.1%.

For the compound `FC(F)(F)c1cn(CC2CNC2)c2ncnc(Cl)c12`, the growth was 104% in [1]; 102% in test [2]; 111% in test [3]; 102% in [4]; 105% in test [5]; 114% in [6]. Moreover, the growth was 89.7% in test [7], 94.3% in test [8], 107% in test [9] and 106% in [10].

For the compound `C[C@H]1C=C(C[C@@H](O)CCCCCCCCCC[C@@H](O)[C@H]2CCC(=O)O2)C(=O)O1`, the growth in [1] is 95.5%; in [2], 96.5%; in test [3] it was 94.2%; in test [4], 109%; in test [5], 113%; in [6], 68%. Also, the growth in test [7] was 73.3%; in test [8] it was 110%; in test [9], 96.8%; in test [10], 92.5%.

Take `Clc1ccc(OCc2nc(-c3ccccc3)n[nH]2)c(Cl)c1`: the growth in [1] was 97.6%; in [2], 89.9%; in test [3] it was 101%; in test [4], 86.8%; in [5], 99.3%; in test [6] it was 90.8%. Also, the growth in test [7] was 92%; in test [8], 97.1%; in [9], 108%; in [10], 90.5%.

`c1ccc2nc(Cn3cc[n+](Cc4ccc5ccccc5n4)c3)ccc2c1`: the growth in test [1] is 48.7%; in test [2], 70.8%; in test [3] it was 95.3%; in [4], 82.5%; in test [5], 77.7%; in test [6], 34.3%. Besides, the growth in test [7] was 34.5%; in test [8] it was 77.5%; in test [9], 101%; in [10], 25.6%.

As to `C=C1C(=O)O[C@H]2[C@H]1CC/C(COC(=O)c1ccc(Br)cc1)=C\CC[C@@]1(C)O[C@@H]21`, the growth in test [1] was 32.6%; in test [2], -55.8% (active); in test [3], 60.5%; in [4], 25.8%; in [5], 25.7%; in test [6], -73% (active). Moreover, the growth is -78.1% (active) in test [7], 16.2% in test [8], -61% (active) in [9] and -67.2% (active) in [10].

(Values after PubChem BioAssay (NCI).)
